# From PubChem BioAssay (NCI)
# This is part of a sample that, as a whole, favours compounds with a hit. Of some 83,000 tested, about 20% had one in any assay.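 48-hour exposure, single concentration, 96-well plates; percent growth endpoint where 0 means no net growth. Active: below 10.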 Unmarked numbers belong to inactive results. Active and inactive are the calls of the source.
# Assays:
# Assay in all cases: NCI-60 one-dose screen, 48 h (100 = growth as untreated, 0 = no growth, -100 = all killed)
# Conditions in all cases: 10 µM unless noted
# [1] = test system: DU-145 prostate
# [2] = test system: K-562 leukemia
# [3] = test system: MALME-3M melanoma
# [4] = test system: MDA-MB-231 breast
# [5] = test system: RXF 393 renal
# [6] = test system: SF-268 CNS
# [7] = test system: SF-295 CNS
# [8] = test system: SF-539 CNS
# [9] = test system: UACC-257 melanoma
# [10] = test system: M14 melanoma
# [11] = test system: HCT-15 colon
# [12] = test system: HT29 colon
# [13] = test system: SNB-75 CNS
# [14] = test system: SNB-19 CNS
# [15] = test system: U251 CNS
# [16] = test system: PC-3 prostate
# [17] = test system: SK-MEL-5 melanoma
# [18] = test system: UACC-62 melanoma
# [19] = test system: LOX IMVI melanoma
# [20] = test system: SK-MEL-28 melanoma
SMILES,growth [1],growth [2],growth [3],growth [4],growth [5],growth [6],growth [7],growth [8],growth [9],growth [10],growth [11],growth [12],growth [13],growth [14],growth [15],growth [16],growth [17],growth [18],growth [19],growth [20]
Cc1ccc(-c2cc(-c3cccnc3)[nH]c(=O)c2C#N)cc1,110%,108%,112%,109%,105%,99.3%,102%,99.9%,108%,112%,103%,107%,85.2%,97%,101%,110%,105%,96.9%,96.9%,109%
Cn1c2c(c3ccc(Cl)c(Cl)c31)C(C#N)C1(CCNCC1)NC2=O (stereo not given),69.1%,26.1%,58.1%,42.2%,25.9%,48.6%,58.3%,56.8%,39.9%,16.1%,47.2%,9.42% (active),22.2%,57.2%,47.7%,20.5%,59.6%,-46.5% (active),14.2%,-81.4% (active)
CC1CC2Oc3ccc(Cl)cc3C(=O)N2O1 (stereo not given),102%,107%,118%,102%,119%,103%,104%,102%,118%,107%,99.2%,105%,101%,112%,108%,97.1%,102%,108%,98.2%,118%
NS(=O)(=O)c1cnccc1Sc1ccncc1S(N)(=O)=O,102%,76.3%,91.1%,111%,108%,107%,130%,93%,111%,100%,102%,113%,96.6%,105%,107%,94.9%,105%,99.4%,101%,117%
N#Cc1c2c(nn(-c3ccccc3)c1=O)C(O)=C([N+](=O)[O-])C(c1ccccc1)C2 (stereo not given),26.2%,41%,86.1%,71.1%,49.7%,88%,98.9%,83%,87.7%,86.1%,54.7%,94.1%,90.6%,84.2%,57.7%,80.5%,92.9%,84.6%,17.9%,96.4%
Cc1cc(N2CCCC2)nc(NCc2cc(Nc3ccnc4cc(Cl)ccc34)ccc2F)n1,-65.9% (active),-31.9% (active),-66.9% (active),-69.8% (active),-64.9% (active),-56.2% (active),-87.5% (active),-70.4% (active),-64% (active),-80.3% (active),-74.3% (active),-41.6% (active),-90.7% (active),1.18% (active),-89.7% (active),-38.8% (active),-98.6% (active),-77.8% (active),-92.9% (active),-71.4% (active)
COc1ccc2c(c1)O/C(=C/c1ccc(OCC(=O)c3ccccc3)cc1)C2=O,118%,80.7%,96.3%,84.4%,109%,117%,137%,107%,125%,99.3%,111%,110%,120%,108%,108%,96.2%,125%,96.3%,108%,132%
CS(=O)c1cccc(-c2ccc3nc(N)n(-c4ccc(C(F)(F)F)cc4)c(=O)c3c2)c1 (stereo not given),103%,96.2%,78.6%,90.5%,92.5%,89.1%,92.1%,91.7%,101%,99.5%,105%,99.8%,114%,91.7%,88.9%,83.5%,87.8%,95%,88.1%,114%
CCN1CCN(c2cc(C)nc(NCc3cc(Nc4ccnc5cc(Cl)ccc45)ccc3F)n2)CC1,50.7%,4.69% (active),107%,26.4%,58.5%,58%,31%,55.7%,69.2%,-64.3% (active),15.9%,-5.84% (active),79%,68.3%,59.8%,57.6%,-85.5% (active),86.3%,8.07% (active),93.3%
COc1cc2nc(Cl)nc(Nc3ccc(S(=O)(=O)Nc4nccs4)cc3)c2cc1OC,119%,115%,112%,109%,110%,109%,104%,85.9%,103%,100%,96.3%,117%,87.1%,102%,96.3%,91.6%,102%,96%,86.5%,115%
CCN1C(=O)N(CC)C2C1NN=c1s/c(=C\c3cccs3)c(=O)n12 (stereo not given),10.4%,14.5%,49.1%,7.14% (active),11.5%,59.3%,19.3%,-3.34% (active),74.4%,8.36% (active),16.5%,60.2%,16.6%,37%,19.8%,21.9%,-4.97% (active),38%,23.1%,58.3%
S=C(c1ccc2c(c1)OCO2)N1CCN(c2ccccc2Cl)CC1,105%,108%,72%,98.7%,109%,94%,118%,102%,96.2%,99.3%,96.2%,93.6%,100%,99.4%,95.2%,84.7%,89.6%,89.5%,111%,103%
CCN(CC)Cc1cccc(C(=O)OC)c1,111%,110%,95.3%,100%,105%,104%,97.8%,94%,73.4%,91.7%,102%,106%,87.9%,101%,96.3%,78.1%,97.1%,103%,94.1%,104%
CCN1C(=O)N(CC)C2Nn3c(s/c(=C4\C(=O)N(C)c5ccccc54)c3=O)=NC21 (stereo not given),18.1%,14.9%,48.3%,43.6%,-17.4% (active),55.5%,52.2%,9.32% (active),61.8%,13.1%,29.7%,74.9%,9.74% (active),56.5%,39.7%,27.8%,36.4%,51%,55.9%,59.3%
N=C(N)c1ccc(-c2ccc(-c3cncc4ccccc34)s2)s1,-90% (active),-59.4% (active),-59.1% (active),-72.3% (active),-74.9% (active),-71.5% (active),-81.3% (active),-77.6% (active),123%,-76.8% (active),-74.2% (active),-77.1% (active),-95.9% (active),-54.8% (active),-92.5% (active),-80.8% (active),-89.5% (active),-64.5% (active),-78.1% (active),-69.7% (active)
